Assay results reported in PubChem BioAssay AID687001 (Broad Institute, 2013).
Potency and affinity values are given separately. A number with no mark means an inactive call.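 How the source made its calls: active means signal-lowering compounds whose fitted half-maximal concentration is at or below twice the top tested dose in every run; inconclusive means runs disagree, flat 30 to 70% inhibition, or poor curve fit; inactive means the rest.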

Biological target: Protein S100-A4 (Homo sapiens) (UniProt P26447)
Assay: S100A4-myosin IIA binding inhibitor potency, dose response, biochemical, fluorescence polarization, cherry-picked hits (AID 687001);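 further: 0% = DMSO neutral control wells and -100% = TFP positive control wells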
Conditions: FP, S100A4/TAMRA-myosin IIA peptide binding; series mostly up to 11 µM; activity change, negative = inhibition: at the top concentration

Sequence of Protein S100-A4 (Homo sapiens) (P26447 whole entry, looked up): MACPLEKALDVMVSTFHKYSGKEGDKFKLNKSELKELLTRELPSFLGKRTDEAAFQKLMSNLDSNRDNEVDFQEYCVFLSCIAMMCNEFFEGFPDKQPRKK

Structure (SMILES) | activity change, negative = inhibition
Cc1cccn2c(=O)c3cc(C(=O)NC4CCCCCC4)sc3nc12 | 2.25%
COc1ccc(S(=O)(=O)Nc2ccc3c(c2)C(=O)N([C@H](C)CO)C[C@H](C)[C@H](CN(C)C(=O)Nc2ccccc2)OCCCC[C@H](C)O3)cc1 | 19%
COCCN(C(=O)CSc1nc2ccc(OC)cc2[nH]1)c1c(N)n(Cc2ccccc2)c(=O)[nH]c1=O | -0.187%
CON(C)S(=O)(=O)c1cccc(C(=O)Nc2cccc(S(=O)(=O)NC3=NCCCCC3)c2)c1 | 5.62%
O=C(CC(F)(F)F)N1C[C@@H]2[C@H](c3ccccc31)[C@@H](CO)N2CC1CCOCC1 | 3.09%
CCOC(=O)[C@]12CCCC=C1N(Cc1ccc3c(c1)OCO3)C(=O)[C@H](CC(=O)NCC1CCCCC1)C2 | -3.59%
O=C(/C=C/c1cc(Br)ccc1F)OCC(=O)N1CCOCC1 | -5.43%
C/C=C/c1ccc(C2[C@H]3CNC[C@@H]2N3S(=O)(=O)c2ccccc2C)cc1 (stereo partly drawn) | 29.6%
COc1ccc(C)cc1NC(=O)CN1CCN(c2ccccn2)CC1 | -3.87%
C[C@H](NC(=O)C[C@@H]1CC[C@H](NC(=O)C2CCOCC2)[C@@H](CO)O1)c1ccccc1 | 3.41%
C[C@@H]1CCCCO[C@H](CN(C)S(=O)(=O)c2cccs2)[C@@H](C)CN([C@@H](C)CO)C(=O)c2cc(NS(=O)(=O)c3cccs3)ccc2O1 | 49.8%
C[C@@H]1CCCCO[C@@H](CN(C)CC2CCCCC2)[C@@H](C)CN([C@H](C)CO)C(=O)c2cc(NS(=O)(=O)c3cn(C)cn3)ccc2O1 | 2.69% [at 10 µM]
Cc1ccc(CNC(=O)Cn2cnc(C(=O)Nc3ccc(C)c(C)c3)n2)o1 | -3.72%
CCOc1cc(S(=O)(=O)N2CCC(c3nc4ccccc4s3)CC2)c(OCC)cc1S(=O)(=O)N1CCCCC1 | -0.735%
CC(C)[C@@H]1C=C(C(=O)O)O[C@H](OCCCCO)C1 | 7.87%
C[C@H]1CN([C@@H](C)CO)C(=O)c2cc(NC(=O)NC3CCCCC3)ccc2O[C@@H]1CN(C)C(=O)Nc1ccccc1 | 0.497%
COc1ccc(S(=O)(=O)Nc2ccc3c(c2)CC(=O)N([C@H](C)CO)C[C@H](C)[C@@H](CN(C)CC2CC2)O3)cc1 | 8.47%
C[C@H]1CN([C@@H](C)CO)C(=O)c2cc(-c3cccc(C#N)c3)cnc2O[C@@H]1CN(C)Cc1cccnc1 | 2.31%
Cc1ccc(S(=O)(=O)NCC[C@@H]2CC[C@@H](NC(=O)C3CCOCC3)[C@H](CO)O2)cc1 | -1.78%

Structure (SMILES) | activity change, negative = inhibition
COc1cc2cc(-c3ccc(O)cc3O)nc(C)c2cc1OC | -6.81%
COc1ccc2c3c(n(C)c2c1)[C@H](CO)N(C(=O)c1ccccc1)CC31CCN(C(=O)c2ccccc2)CC1 | 7.85%
CO[C@@H]1CN(C)C(=O)c2cc(NS(=O)(=O)CC(F)(F)F)ccc2OC[C@@H](C)N(C)C[C@H]1C | 5.53%
CS(=O)(=O)Nc1cccc(C2=NN(C(=O)c3ccc(F)cc3)C(c3cccs3)C2)c1 (stereo not drawn) | -0.791%
Cc1cnc(CN(C)C(=O)C2CCC(=O)N(CCc3ccccc3)C2)[nH]1 (stereo not drawn) | -4.36%
CCOC1=C2[C@H](c3ccccc3)N(S(=O)(=O)c3ccc(C)cc3)C(C(C)(C)C)[C@H]2C(C#N)(C#N)C(C#N)(C#N)C1 (stereo partly drawn) | 2.74%
COc1ccc(CNC(=O)CNC(=O)[C@@H]2Cc3ccccc3CN2)cc1 | -1.67%
Cc1ccc2c(nc3s/c(=C\c4ccc(-c5ccccc5C(=O)O)o4)c(=O)n32)c1C | 44.5%
COc1ccc(C2/C=C\CN(S(=O)(=O)c3cccc4cccnc34)CC(=O)N2Cc2ccc(F)cc2)cc1 (stereo not drawn) | -1.77%
OCCC1CN(Cc2ccc3c(c2)CCO3)CCN1Cc1ccc(F)cc1 (stereo not drawn) | 7.23%
CC(C)c1ccc(/C=C(\NC(=O)c2ccccc2)C(=O)NCCCn2ccnc2)cc1 | -3.44%
CCOCCn1ccc2c(OCC(=O)Nc3ccccc3OC)cccc2c1=O | -2.76%
Fc1ccc(Nc2nc(N3CCOCC3)nc(N3CCOCC3)n2)cc1 | -2.81%
CCOc1ccc(N(CC)C(=O)CCS(=O)(=O)c2cccc3nonc23)cc1 | 0.567%
O=C(Nc1ccc(Cl)cc1)N[C@H]1CC[C@H](CCNC(=O)c2ccccc2F)O[C@@H]1CO | 8.02%
O=C(Nc1nnc(S(=O)(=O)N2CCN(c3ccc(F)cc3)CC2)s1)c1ccccc1 | 2.56%
CN1CCN(S(=O)(=O)c2cccc(C(=O)NC3CCCC3)c2)CC1 | -3.62%
COCCCNC(=O)c1ccc2sc([C@@H]3O[C@H](CO)[C@H](O)[C@H](O)[C@H]3O)nc2c1 | -2.29%
Cc1ccc(OCCOCCn2cnc3ccccc3c2=O)c([N+](=O)[O-])c1 | 3.84%
